Results reported in PubChem BioAssay (NCATS).
Inconclusive results are not listed. The source made the active and inactive calls. Calls follow the shape of the dose curve; as a rule, active = well fitted curve in the direction sought with a large enough effect; inconclusive = small, poorly fitted or top-dose-only effect, or another doubt; inactive = no such curve, though single readings can be large; an effect the other way counts as inactive or inconclusive.

Experiments:
[1] = target: Aldehyde dehydrogenase, mitochondrial (Homo sapiens) (UniProt P05091); assay: qHTS for Inhibitors of the Aldehyde Dehydrogenase Family (ALDH2) Primary screen (AID 2061308);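 also: plate controls were vehicle for no effect and reference inhibitor for full effect; nearly all actives have a fitted effect of over 55% in size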
[2] = target: Retinaldehyde dehydrogenase 3 (Homo sapiens) (UniProt P47895); assay: qHTS for Inhibitors of the Aldehyde Dehydrogenase Family (ALDH1A3) Primary screen (AID 2061315);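 also: plate controls were DMSO vehicle for no effect and reference inhibitor for full effect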
[3] = BET inhibitor-based combinations targeting novel dependencies in MECOM-rearranged (r) AML: SET-2 cell line (AID 2202231); settings: SET-2 AML cells viability, CellTiter-Glo luminescence, 48 h; viability: hits give low values, concentration not given here; also: nearly all actives have a fitted effect of over 35% in size; also: potency is read from the fitted curve at half-maximal effect;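 as to viability: plate controls were DMSO treated cells for no effect and wells without cells for full effect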
How it was run: (§1)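 Luminescent ATP readout (CellTiter-Glo) after 48 hr drug exposure gives viability. Curves span 11 concentrations and are normalized to DMSO and empty wells. Activity is reported as area under the curve and its Z-transform within each cell line.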

[4] = BET inhibitor-based combinations targeting novel dependencies in MECOM-rearranged (r) AML: OCI-AML3 cell line (AID 2202232); settings: Potency: OCI-AML3 viability; also: nearly all actives have a fitted effect of over 35% in size; also: potency is read from the fitted curve at half-maximal effect
How it was run: as §1

[5] = BET inhibitor-based combinations targeting novel dependencies in MECOM-rearranged (r) AML: MV-4-11 cell line (AID 2202233); also: nearly all actives have a fitted effect of over 45% in size; also: potency is read from the fitted curve at half-maximal effect
How it was run: (§2)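 Luminescent ATP readout (CellTiter-Glo, 15 min at room temperature) after 48 hr drug exposure gave viability. Dose-response curves, normalized to DMSO and empty-well controls, were summarized as area under the curve and its mean-centred Z-score.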

[6] = BET inhibitor-based combinations targeting novel dependencies in MECOM-rearranged (r) AML: HNT-34 cell line (AID 2202234); also: nearly all actives have a fitted effect of over 35% in size; also: potency is read from the fitted curve at half-maximal effect
How it was run: as §2

[7] = BET inhibitor-based combinations targeting novel dependencies in MECOM-rearranged (r) AML: AML-194 cell line (AID 2202237; also: nearly all actives have a fitted effect of over 40% in size; also: potency is read from the fitted curve at half-maximal effect)
How it was run: as §1

[8] = BET inhibitor-based combinations targeting novel dependencies in MECOM-rearranged (r) AML: UCSD-AML1 cell line (AID 2202235); also: nearly all actives have a fitted effect of over 40% in size; also: potency is read from the fitted curve at half-maximal effect
How it was run: as §2

[9] = BET inhibitor-based combinations targeting novel dependencies in MECOM-rearranged (r) AML: AML-191 cell line (AID 2202236; also: nearly all actives have a fitted effect of over 35% in size; also: potency is read from the fitted curve at half-maximal effect)
How it was run: as §1

**Q.** Which Potency [1] does the source give for `CCCNC(=O)[C@H]1O[C@@H]1C(=O)N[C@H](C(=O)N1CCC[C@H]1C(=O)OC)C(C)CC` (stereo partly specified) here?
**A.** inactive

**Q.** And the Potency [2]?
**A.** inactive

**Q.** What about the Potency [3] of the same compound?
**A.** 26.3 µM (active)

**Q.** And the Potency [4]?
**A.** 2.09 µM (active)

**Q.** And the Potency [5]?
**A.** 8.33 µM (active)

**Q.** What about the Potency [6] of the same compound?
**A.** 23.5 µM (active)

**Q.** And the Potency [7]?
**A.** 10.5 µM (active)

**Q.** What does the source list for `Cc1nc(-c2cn3c(n2)-c2ccc(-c4cnn(C(C)(C)C(N)=O)c4)cc2OCC3)n(C(C)C)n1`?
**A.** Potency [1]: inactive; Potency [2]: inactive; Potency [3]: 23.5 µM (active); Potency [4]: 0.742 µM (active); Potency [5]: 5.25 µM (active); Potency [6]: 16.6 µM (active); Potency [8]: 0.209 µM (active)

**Q.** With `O=C1Nc2nc(-c3c(O)cccc3OCC3CC3)cc([C@@H]3CCCNC3)c2CO1` as the compound, how does the Potency [1] read?
**A.** inactive

**Q.** And the Potency [2]?
**A.** inactive

**Q.** What about the Potency [3] of the same compound?
**A.** 20.9 µM (active)

**Q.** And the Potency [4]?
**A.** 16.6 µM (active)

**Q.** And the Potency [5]?
**A.** 5.9 µM (active)

**Q.** What about the Potency [6] of the same compound?
**A.** 18.6 µM (active)

**Q.** And the Potency [9]?
**A.** 18.6 µM (active)

**Q.** And the Potency [7]?
**A.** 18.6 µM (active)

**Q.** Which Potency [1] does the source give for `C[C@H]1[C@H](C)CC[C@]2(C(=O)O)CC[C@]3(C)C(=CC[C@@H]4[C@@]5(C)C[C@@H](O)[C@H](O)[C@@](C)(CO)[C@@H]5CC[C@]43C)[C@H]12` here?
**A.** inactive

**Q.** What about the Potency [2] of the same compound?
**A.** inactive

**Q.** What about the viability [3] of the same compound?
**A.** 104% (inactive)

**Q.** And the Potency [4]?
**A.** inactive

**Q.** What about the Potency [5] of the same compound?
**A.** inactive

**Q.** What about the Potency [6] of the same compound?
**A.** inactive

**Q.** What about the Potency [9] of the same compound?
**A.** inactive

**Q.** And the Potency [7]?
**A.** inactive

**Q.** For `COc1cc(Oc2ccnc3cc(OC)c(OC)cc23)ccc1NC(=O)NC(C)c1nccs1` (stereo unspecified), which Potency [1] is on record?
**A.** inactive

**Q.** And the Potency [2]?
**A.** inactive

**Q.** What about the Potency [3] of the same compound?
**A.** 10.5 µM (active)

**Q.** And the Potency [4]?
**A.** 10.5 µM (active)

**Q.** And the Potency [5]?
**A.** 11.8 µM (active)

**Q.** And the Potency [6]?
**A.** 13.2 µM (active)

**Q.** Which results are given for `CO[C@H]1C[C@@H]2CC[C@@H](C)[C@@](O)(O2)C(=O)C(=O)N2CCCC[C@H]2C(=O)O[C@H]([C@H](C)C[C@@H]2CC[C@@H](OC(=O)C(C)(CO)CO)[C@H](OC)C2)CC(=O)[C@H](C)/C=C(\C)[C@@H](O)[C@@H](OC)C(=O)[C@H](C)C[C@H](C)/C=C/C=C/C=C/1C`?
**A.** Potency [1]: inactive; Potency [2]: inactive; Potency [3]: 0.091 µM (active)

**Q.** Which Potency [1] does the source give for `CCn1cc(-c2ccnc3[nH]c(-c4cccc(CN(C)C)c4)cc23)c(-c2ccc(NC(=O)N(C)C)cc2)n1` here?
**A.** inactive

**Q.** And the Potency [2]?
**A.** inactive

**Q.** And the Potency [3]?
**A.** 16.6 µM (active)

**Q.** What about the Potency [4] of the same compound?
**A.** 8.33 µM (active)

**Q.** And the Potency [5]?
**A.** 0.186 µM (active)

**Q.** What about the Potency [6] of the same compound?
**A.** 3.32 µM (active)

**Q.** What about the Potency [8] of the same compound?
**A.** 4.17 µM (active)

**Q.** And the Potency [9]?
**A.** 5.25 µM (active)

**Q.** And the Potency [7]?
**A.** 5.9 µM (active)

**Q.** With `CCN1CCN(Cc2ccc(NC(=O)c3ccc(C)c(/C=C/c4cnc5[nH]ccc5c4OC)c3)cc2C(F)(F)F)CC1` as the compound, how does the Potency [1] read?
**A.** inactive

**Q.** What about the Potency [2] of the same compound?
**A.** inactive

**Q.** And the Potency [3]?
**A.** 5.9 µM (active)

**Q.** What about the Potency [4] of the same compound?
**A.** 5.25 µM (active)

**Q.** What about the Potency [5] of the same compound?
**A.** 0.186 µM (active)

**Q.** And the Potency [6]?
**A.** 0.209 µM (active)

**Q.** And the Potency [8]?
**A.** 2.95 µM (active)

**Q.** And the Potency [7]?
**A.** 2.95 µM (active)

**Q.** What does the source list for `CN1CCN(C2CCC(n3cc(-c4ccc(Oc5ccccc5)cc4)c4c(N)ncnc43)CC2)CC1` (stereo unspecified)?
**A.** Potency [1]: inactive; Potency [2]: inactive; Potency [3]: 20.9 µM (active); Potency [4]: 13.2 µM (active); Potency [5]: 0.235 µM (active); Potency [8]: 7.42 µM (active); Potency [9]: 9.34 µM (active); Potency [7]: 8.33 µM (active)

**Q.** With `COc1cc(Nc2ncc(F)c(Nc3ccc4c(n3)N(COP(=O)(O)O)C(=O)C(C)(C)O4)n2)cc(OC)c1OC` as the compound, how does the Potency [1] read?
**A.** inactive

**Q.** What about the Potency [2] of the same compound?
**A.** inactive

**Q.** And the Potency [3]?
**A.** 13.2 µM (active)

**Q.** And the Potency [4]?
**A.** inactive

**Q.** And the Potency [5]?
**A.** 0.833 µM (active)

**Q.** What about the Potency [6] of the same compound?
**A.** 2.09 µM (active)

**Q.** What about the Potency [8] of the same compound?
**A.** 2.63 µM (active)

**Q.** And the Potency [9]?
**A.** 3.72 µM (active)

**Q.** For `CCC(=O)Nc1cccc(Oc2nc(Nc3ccc(N4CCN(C)CC4)cc3OC)ncc2Cl)c1`, which Potency [1] is on record?
**A.** inactive

**Q.** And the Potency [2]?
**A.** inactive

**Q.** What about the Potency [3] of the same compound?
**A.** 20.9 µM (active)

**Q.** What about the Potency [4] of the same compound?
**A.** 14.8 µM (active)

**Q.** What about the Potency [5] of the same compound?
**A.** 7.42 µM (active)

**Q.** And the Potency [6]?
**A.** 11.8 µM (active)

**Q.** And the Potency [8]?
**A.** inactive

**Q.** And the Potency [9]?
**A.** 18.6 µM (active)

**Q.** And the Potency [7]?
**A.** 23.5 µM (active)

**Q.** Which Potency [1] does the source give for `Cc1cc(C(=O)Nc2cc(Nc3ccc4c(/C=C/c5ccccn5)n[nH]c4c3)ccc2F)n(C)n1` here?
**A.** inactive

**Q.** And the Potency [2]?
**A.** inactive

**Q.** And the Potency [3]?
**A.** 18.6 µM (active)

**Q.** And the Potency [4]?
**A.** 18.6 µM (active)

**Q.** What about the Potency [6] of the same compound?
**A.** 7.42 µM (active)

**Q.** And the Potency [8]?
**A.** 6.61 µM (active)

**Q.** And the Potency [9]?
**A.** 16.6 µM (active)

**Q.** Which Potency [1] does the source give for `CCCCCCCCCCCCCCCCOCCCOP(=O)(O)COC(CO)Cn1ccc(N)nc1=O` (stereo unspecified) here?
**A.** inactive

**Q.** And the Potency [2]?
**A.** inactive

**Q.** What about the viability [3] of the same compound?
**A.** 118% (inactive)

**Q.** And the Potency [4]?
**A.** 20.9 µM (active)

**Q.** And the Potency [5]?
**A.** inactive

**Q.** What about the Potency [9] of the same compound?
**A.** inactive

**Q.** What about the Potency [7] of the same compound?
**A.** inactive

**Q.** Which Potency [1] does the source give for `Cc1cc(-c2nc3cc(F)ccc3s2)ccc1NC(=O)[C@@H](N)CCCCN` here?
**A.** inactive

**Q.** What about the Potency [2] of the same compound?
**A.** inactive

**Q.** What about the Potency [3] of the same compound?
**A.** 13.2 µM (active)

**Q.** And the Potency [4]?
**A.** 14.8 µM (active)

**Q.** What about the Potency [5] of the same compound?
**A.** 13.2 µM (active)

**Q.** What about the Potency [6] of the same compound?
**A.** 8.33 µM (active)

**Q.** What about the Potency [8] of the same compound?
**A.** 14.8 µM (active)

**Q.** And the Potency [7]?
**A.** 16.6 µM (active)

**Q.** For `COC(=O)N[C@@H](C)CNc1nccc(-c2cn(C(C)C)nc2-c2cc(Cl)cc(NS(C)(=O)=O)c2F)n1`, which Potency [1] is on record?
**A.** inactive

**Q.** What about the Potency [2] of the same compound?
**A.** inactive

**Q.** And the Potency [3]?
**A.** 2.63 µM (active)

**Q.** What about the Potency [4] of the same compound?
**A.** 1.66 µM (active)

**Q.** And the Potency [5]?
**A.** 2.35 µM (active)

**Q.** What about the Potency [8] of the same compound?
**A.** 2.63 µM (active)

**Q.** And the Potency [9]?
**A.** 1.66 µM (active)

**Q.** What about the Potency [7] of the same compound?
**A.** 2.09 µM (active)
